From PubChem BioAssay AID504809 (National Center for Advancing Translational Sciences (NCATS), 2011)
Inconclusive results are not listed. Calls of active or inactive are those of the source. The call rests on the fitted dose curve; in most records, active means well fitted curve in the direction sought with a large enough effect; inconclusive means small, poorly fitted or top-dose-only effect, or another doubt; inactive means no such curve, though single readings can be large or run the other way.

Experiment: Followup screen for small molecules that induce DNA re-replication in MCF 10A normal breast cells
Settings: MCF 10A DNA re-replication, Hoechst nuclear intensity, 48 h; series mostly up to 46.1 µM
Excerpt: NIH Molecular Libraries Probe Production Network [MLPCN] NIH Chemical Genomics Center [NCGC] MLPCN Grant: Fast Track K99 CA136555 Assay Provider: Melvin DePamphilis, NICHD, NIH Assay Overview Eukaryotic cells normally restrict genome duplication to once per cell division. When this process is aberrant, DNA re-replication occurs when cells reinitiate DNA replication before the first round of replication is complete. DNA re-replication induces the DNA damage response, arrests cell proliferation, and triggers apoptosis. The cell cycle components cyclin A, Cdt-1, Cdc6 and geminin are critical regulators of this process and their misregulation results in DNA re-replication in normal and cancer cells. To identify compounds that induce re-replication in normal cells, an image-based assay was used to measure DNA content of nuclei, as detected by the fluorescent DNA binding dye, Hoechst. Cell nuclei were imaged by a fluorescence scanning plate imager and compounds that induce DNA re-replication were identified by the increase of nuclei with elevated fluorescence intensity.
Assay Protocol Summary For screening, 250 cells in 5 uL/well were dispensed into black clear 1536-well plates (Aurora) using a solenoid-based dispenser. Following transfer of 23 nL compound or DMSO vehicle by a pin tool, the plates were incubated 48 hr at 37 C and 5% CO2. After addition of 1 uL/well Hoescht stain, the plates were incubated 40 min at 37 C, 5% CO2 and total intensity of fluorescent objects (nuclei) were enumerated by an Acumen Explorer Ex3 (TTP LabTech) fluorescence scanning plate imager (405 nm excitation, 500-530 nm emission). Keywords: NIH Roadmap, MLPCN, MLI, MLSMR, qHTS, NCGC, DNA replication, cancer

CS(C)=O.[Cl-].[Cl-].[Cu+2]
Potency: inactive

CCN(CC)C(=S)SSC(=S)N(CC)CC.[Cl-].[Cl-].[Cu+2]
Potency: 0.095 µM (active)

CC(=O)[O-].CS(C)=O.[Cu+]
Potency: inactive

CC(=O)[O-].CCN(CC)C(=S)SSC(=S)N(CC)CC.[Cu+]
Potency: 0.19 µM (active)

CCN(CC)C(=S)SSC(=S)N(CC)CC
Potency: 21.3 µM (active)
